The values below come from PubChem BioAssay (EPA / NIEHS).

What is called AC50 is the concentration at which the activity in the assay is half-maximal.

Records with an inconclusive call do not appear. Calls of active or inactive are those of the source. Rule for the calls: active = hit-call score of the fitted dose curve at least 0.9, where 1 is the maximum; inconclusive = response in the unintended direction; inactive = score below 0.9.

Cytochrome P450 3A4 (Homo sapiens), sequence (P08684 whole entry, looked up): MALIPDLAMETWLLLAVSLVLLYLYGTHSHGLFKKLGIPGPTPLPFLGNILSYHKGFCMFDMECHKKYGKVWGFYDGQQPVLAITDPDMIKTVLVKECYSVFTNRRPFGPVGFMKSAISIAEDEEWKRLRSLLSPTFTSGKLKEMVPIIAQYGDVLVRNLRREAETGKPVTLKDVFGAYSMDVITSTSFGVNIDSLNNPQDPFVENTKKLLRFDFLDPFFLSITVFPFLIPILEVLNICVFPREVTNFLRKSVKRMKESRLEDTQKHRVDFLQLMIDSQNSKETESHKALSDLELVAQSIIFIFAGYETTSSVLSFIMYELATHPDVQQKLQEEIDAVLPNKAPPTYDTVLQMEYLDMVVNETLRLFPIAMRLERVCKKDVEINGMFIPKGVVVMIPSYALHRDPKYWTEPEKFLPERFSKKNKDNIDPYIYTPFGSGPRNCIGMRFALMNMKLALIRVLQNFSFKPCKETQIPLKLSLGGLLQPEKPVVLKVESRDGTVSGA

Read-out in the test: Cytochrome P450 3A4 (Homo sapiens) (UniProt P08684)
Nature of the test: CLD_CYP3A4_24hr: CellzDirect (CLD) Gene Expression Assay for xenobiotic metabolism (CYP3A4) at 24 hours (AID 2283689). On the procedure:
CLD_24hr is a cell-based, multiplexed-readout assay that uses hepatocyte, a human liver primary cell, with measurements taken at 24 hours after chemical dosing in a 96-well plate.CLD_CYP3A4_24hr is one of 16 assay component(s) measured or calculated from the CLD_24hr assay. It is designed to make measurements of mRNA induction, a form of inducible reporter, as detected with chemiluminescence signals by Quantitative Nuclease Protection Assay (qNPA) technology.Data from the assay component CLD_CYP3A4_24hr was analyzed at the endpoint, CLD_CYP3A4_24hr, in the positive analysis fitting direction relative to DMSO as the negative control and baseline of activity. Using a type of inducible reporter, gain-of-signal activity can be used to understand changes in the reporter gene as they relate to the gene CYP3A4. Furthermore, this assay endpoint can be referred to as a primary readout. To generalize the intended target to other relatable targets, this assay endpoint is annotated to the cyp intended target family, where subfamily is xenobiotic metabolism.
Human hepatocyte cultures were treated daily for two consecutive days with fresh dosing solutions containing appropriate concentrations of the 320 ToxCast chemicals (chemical identities were blinded to CellzDirect and other ToxCast collaborators), vehicle control (0.2% DMSO), and positive control inducers as summarized in Table 1. Due to the large number of treatment groups and chemicals examined, the ToxCast chemicals were divided into two groups (spanning two independent cultures of hepatocytes from separate donor preparations (Hu778: ToxCast plates 1 and 2; Hu776: ToxCast plates 3 and 4). Each preparation of human hepatocyte cultures was treated with respective vehicle control, medium only control, set of six positive controls/reference chemicals for the five hepatic receptor pathways, and a subset of eight of the ToxCast chemicals (indoxacarb, pyrithiobac-sodium, norflurazon, cyhalofop-butyl, methomyl, thiram, acetochlor, and propiconazole). These replicate data, coupled with internal replicates designed within the blinded ToxCast chemical library, provided additional data to evaluate interindividual differences between hepatocyte preparations and their potential impact on chemical profiles.Cell morphology and integrity were evaluated using phase-contrast microscopy as an indicator of hepatocyte cell health (Tyson & Green, 1987). Cultures for each treatment group (i.e., media, vehicle [0.2% DMSO], positive control inducers [multiple concentrations], and the ToxCast chemicals [multiple concentrations]) were observed and cell morphology was assessed relative to vehicle control cultures at each harvest time point (0, 6, 24, or 48 h). […] Images were evaluated at the conclusion of the study to assess changes in cell integrity and account for the effects of chemical exposure on uncharacteristic changes in concentration-dependent gene expression profiles. The results from these determinations of apparent cytotoxicity were annotated (yes/no) alongside the corresponding qNPA data for reference.At the conclusion of each treatment period, hepatocyte cultures (96-well) were washed with 1 volume of HBSS, lysed by addition of 25 ul ArrayPlate lysis buffer (HTG, Tucson, AZ), and 70 ul/well of Denaturation Oil, denatured by incubation at 95C for 10 min, and frozen at approximately -70C until analysis by nuclease protection assay (qNPA) (Roberts et al., 2007). For qNPA analysis, cell lysates were thawed at 50C for approximately 30 min, qNPA probes were added, and samples were incubated at 95C for 10 min to begin the detection process by denaturing the target RNA, dissociating the duplexes and secondary structure hybridization. At the conclusion of the hybridization period, S1 nuclease reagent was added to each sample to digest all nonprotected nucleotides at 50C for 60-90 min. […]
Turning to `O=C(Nc1ccc([N+](=O)[O-])cc1Cl)c1cc(Cl)ccc1O`, the call was inactive.

For the compound `CC(C)(c1ccc(O)cc1)c1ccc(O)cc1`, the compound was called inactive.

In the case of `c1ccc(Nc2ccccc2)cc1`, the compound was classed as inactive.

Consider `CCOC(=O)C(C)Oc1ccc(Oc2nc3ccc(Cl)cc3o2)cc1` (configuration not stated), for which the outcome was inactive.

For `COc1nc(C)nc(NC(=O)NS(=O)(=O)c2ccccc2OCCCl)n1`, the AC50 was 6.77 µM (active).

Regarding `CCCN(CCC)c1c([N+](=O)[O-])cc(C(F)(F)F)c(N)c1[N+](=O)[O-]`, the AC50 was 8.44 µM (active).

For `CCCCOC(=O)C(C)Oc1ccc(Oc2ccc(C(F)(F)F)cn2)cc1` (configuration not stated), the result was inactive.

Turning to `CCCN(CCC)C(=O)SCC`, the call was inactive.

As to `S=C([S-])NCCNC(=S)[S-].[Mn+2]`, the call was inactive.

For `N#CSCSc1nc2ccccc2s1`, the outcome was inactive.

As for `CC1(C)C(C=C(Cl)Cl)C1C(=O)OCc1cccc(Oc2ccccc2)c1` (configuration not stated), the compound was classed as inactive.

For `COC(=O)c1ccc(CNS(C)(=O)=O)cc1S(=O)(=O)NC(=O)Nc1nc(OC)cc(OC)n1`, the outcome was inactive.

Consider `CCCOC(=O)NCCCN(C)C`, for which the compound was called inactive.

As for `COC(=O)c1cccc(C)c1S(=O)(=O)NC(=O)Nc1nc(OCC(F)(F)F)nc(N(C)C)n1`, the AC50 was 20 µM (active).

`COC(=O)c1ccccc1C(=O)O`: the result was inactive.

As to `S=C(S)NCCNC(=S)S.[Mn+2].[S-]C([S-])=NCCN=C([S-])[S-].[Zn+2]`, the call was inactive.

As for `COC(=O)c1c(Cl)nn(C)c1S(=O)(=O)NC(=O)Nc1nc(OC)cc(OC)n1`, the AC50 is 4.62 µM (active).

In the case of `COC(=O)CSc1cc(N=c2sc(=O)n3n2CCCC3)c(F)cc1Cl`, the AC50 was 1.9 µM (active).

With `CCOC(=O)C(C)Oc1ccc(Oc2cnc3cc(Cl)ccc3n2)cc1` (configuration not stated), the compound was called inactive.

For `C#CCOC(=O)[C@@H](C)Oc1ccc(Oc2ncc(Cl)cc2F)cc1`, the call was inactive.

In the case of `CCOC(=O)COc1cc(-n2ncc(C(F)(F)F)c(C)c2=O)c(F)cc1Cl`, the half-maximal activity concentration (AC50) is 20 µM (active).

As to `CCCCOC(=O)[C@@H](C)Oc1ccc(Oc2ccc(C(F)(F)F)cn2)cc1`, the result was inactive.

For `Cc1nn(C)c(Oc2ccccc2)c1C=NOCc1ccc(C(=O)OC(C)(C)C)cc1`, the call was inactive.

Consider `CSC(=O)c1cccc2nnsc12`, for which the result was inactive.

As for `CCCCC(CC)CN1C(=O)C2C3C=CC(C3)C2C1=O` (configuration not stated), the AC50 is 20 µM (active).

With `CC(C)(C)[C@@H](O)[C@@H](Cc1ccc(Cl)cc1)n1cncn1`, the AC50 is 2.66 µM (active).

`COc1c(Cl)ccc(Cl)c1C(=O)O`: the result was inactive.

Regarding `CCN(Cc1c(F)cccc1Cl)c1c([N+](=O)[O-])cc(C(F)(F)F)cc1[N+](=O)[O-]`, the AC50 is 1.45 µM (active).

In the case of `O=C(O)C1(C(=O)Nc2ccc(Cl)cc2Cl)CC1`, the result was inactive.

In the case of `OB(O)O`, the outcome was inactive.

In the case of `CCCCCOC(=O)COc1cc(N2C(=O)C3=C(CCCC3)C2=O)c(F)cc1Cl`, the AC50 is 4.01 µM (active).

Take `CCCCCCC(C)OC(=O)COc1nc(F)c(Cl)c(N)c1Cl` (configuration not stated): the outcome was inactive.
